Among the data in PubChem BioAssay are GTP binding signal, raw median fluorescence (lower = inhibition) (MCF (arbitrary fluorescence units)) and outcome values, retold here.

For part of these data: Results with a measured potency or affinity are listed apart. Calls of active or inactive are those of the source.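 The calls were made as follows, unless noted: active = dose-response curve with midpoint inside the tested range, moderate steepness, significant amplitude and little compound fluorescence or bead-attachment interference; inactive = the rest.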

The target in one test is Ras-related C3 botulinum toxin substrate 1 (Homo sapiens) (UniProt P63000). The test is described as follows: inhibition of wildtype Rac1 nucleotide loading – biochemical, multiplex bead flow cytometry, dose response (AID 1340;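 active = dose curve with midpoint inside tested range, moderate steepness, plateau gap beyond fit error, low compound glow and bead-link interference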). Particulars: GST-Rac1 beads, Bodipy-FL-GTP binding; at 100 µM (top of the series) unless noted. (In general: Flow cytometry measures light scatter and fluorescence of single cells or particles in a stream.)
The molecule `COc1ccc(-c2c3c(nc4sc5c(=O)[nH]c(C)nc5c24)CCC3)cc1` displayed a GTP binding signal, raw median fluorescence (lower = inhibition) (MCF (arbitrary fluorescence units)) of 153.
`COc1cc(C)c2c(c1C=O)Oc1c(c(C)c(O)c3c1C(O)OC3=O)OC2=O` (stereo not drawn) returned a GTP binding signal, raw median fluorescence (lower = inhibition) (MCF (arbitrary fluorescence units)) of 135.
For the molecule `COc1ccc(/C=N/NC(=S)Nc2cc(S(=O)(=O)N3CCOCC3)ccc2N2CCOCC2)cc1O`, the GTP binding signal, raw median fluorescence (lower = inhibition) (MCF (arbitrary fluorescence units)) was 0.
Consider `O=C(O)CCCCCNS(=O)(=O)c1cccc2c1C(=O)c1ccccc1C2=O`, for which the GTP binding signal, raw median fluorescence (lower = inhibition) (MCF (arbitrary fluorescence units)) was 0.
Molecule `O=C(Nc1cnn(C23CC4CC(CC(C4)C2)C3)c1)c1cnn2cccnc12` registered a GTP binding signal, raw median fluorescence (lower = inhibition) (MCF (arbitrary fluorescence units)) of 324.
As to `CCOc1ccc(NC(=S)N=Nc2c(O)[nH]c3ccccc23)cc1`, the GTP binding signal, raw median fluorescence (lower = inhibition) (MCF (arbitrary fluorescence units)) turned out to be 170.
Same read-out and setting: under `O=C(O)Cn1c(SCCOc2ccccc2Cl)nc2ccccc21` stands 30.5.
The same measure, in the same setting: under `COc1ccc(S(=O)(=O)N2CCOCC2)cc1C(=O)Nc1nc2ccccc2s1` stands 153; under `COC(=O)c1ccc(/C=N/Nc2nc(-c3ccc(Cl)cc3Cl)cs2)cc1`, 242.
With `CN1/C(=C\C=C(/C#N)C(=O)Nc2ccc(Cl)cc2)C(C)(C)c2ccccc21`, the GTP binding signal, raw median fluorescence (lower = inhibition) (MCF (arbitrary fluorescence units)) was 226.
`COc1cccc(C2CC(c3ccccc3)=NN2S(=O)(=O)c2ccc(C)cc2)c1OC` (stereo not drawn) showed a GTP binding signal, raw median fluorescence (lower = inhibition) (MCF (arbitrary fluorescence units)) of 311.
On to `Cc1cc(C)n2nc(SCCOc3ccccc3)nc2n1`, for which the GTP binding signal, raw median fluorescence (lower = inhibition) (MCF (arbitrary fluorescence units)) was determined as 183.
For `Cc1nc(NC(=O)/C=C/c2ccc(Cl)cc2Cl)sc1C(=O)N(C)C`, the GTP binding signal, raw median fluorescence (lower = inhibition) (MCF (arbitrary fluorescence units)) was 182.
On to `O=C1OC(c2ccc(F)cc2)=C/C1=C\c1ccc([N+](=O)[O-])o1`, for which the GTP binding signal, raw median fluorescence (lower = inhibition) (MCF (arbitrary fluorescence units)) was 283.
Consider `CC(=O)N1C(=O)/C(=C2\SC(=S)N(NC(=O)c3ccc(O)cc3)C2=O)c2ccccc21`, for which the GTP binding signal, raw median fluorescence (lower = inhibition) (MCF (arbitrary fluorescence units)) amounted to 155.
In turn, `O=C(Cn1c(-c2cscn2)nc2ccccc21)Nc1cc(F)ccc1F` came in with a GTP binding signal, raw median fluorescence (lower = inhibition) (MCF (arbitrary fluorescence units)) of 210.
Take `COc1ccc(OC)c(C(C(=O)NCc2ccco2)N(C(=O)Cn2nnc3ccccc32)C2CC2)c1` (stereo not drawn): the GTP binding signal, raw median fluorescence (lower = inhibition) (MCF (arbitrary fluorescence units)) was found to be 0.
Regarding `Cc1ccc(-n2nc3c(SCCN4CCOCC4)nnc(C)c3c2C)cc1`, the GTP binding signal, raw median fluorescence (lower = inhibition) (MCF (arbitrary fluorescence units)) turned out to be 194.
With `Cc1cc2nc3c(=O)n(C4CCCCC4)c(=O)[nH]c3nc2cc1N`, the GTP binding signal, raw median fluorescence (lower = inhibition) (MCF (arbitrary fluorescence units)) was 146.
Consider `COc1ccccc1OCCn1cc(C(=O)O)c2ccc(C)cc21`, for which the GTP binding signal, raw median fluorescence (lower = inhibition) (MCF (arbitrary fluorescence units)) was found to be 55.5.
For `Cc1cccc(C)c1CCNc1ncccc1C(=O)O`, the GTP binding signal, raw median fluorescence (lower = inhibition) (MCF (arbitrary fluorescence units)) was found to be 67.9.
Turning to `COc1cc(-c2cc(-c3ccc(O)cc3)nc(N)c2C#N)ccc1O`, the GTP binding signal, raw median fluorescence (lower = inhibition) (MCF (arbitrary fluorescence units)) turned out to be 158.
Still for that read-out and setting: under `COc1ccc(-c2cc(C(F)(F)F)n3nc(C(=O)O)cc3n2)cc1OC` stands 140; under `Cc1ccc(/C=C2\SC(=S)N(C(Cc3ccccc3)C(=O)O)C2=O)cc1` (stereo not drawn), 212.
With `COc1ccc(S(=O)(=O)Cc2ccc(C(=O)N3CCN(c4cccc(C)c4C)CC3)o2)cc1`, the GTP binding signal, raw median fluorescence (lower = inhibition) (MCF (arbitrary fluorescence units)) worked out at 171.
Turning to `Cc1ccc(C2=NN(CCC(=O)NCc3ccc4c(c3)OCO4)C(=O)CC2)cc1`, the GTP binding signal, raw median fluorescence (lower = inhibition) (MCF (arbitrary fluorescence units)) turned out to be 207.
For the molecule `Cc1ccc(CSc2ncccc2C(=O)O)cc1`, the GTP binding signal, raw median fluorescence (lower = inhibition) (MCF (arbitrary fluorescence units)) stood at 284.
Molecule `O=C(O)c1cccc(-n2cccc2/C=C2/NC(=O)N(c3ccc(Cl)cc3)C2=O)c1` returned a GTP binding signal, raw median fluorescence (lower = inhibition) (MCF (arbitrary fluorescence units)) of 213.
The same measure, in the same setting: under `CCN1C(=O)C(CC(=O)Nc2ccc(F)cc2)N(CCc2ccc(OC)cc2)C1=S` (stereo not drawn) stands 239; under `CCn1cc(C(=O)O)c(=O)c2cc(F)c(N/N=C/c3ccccc3)cc21`, 144.
Turning to `O=C(O)CC/C(=C\c1ccc(N2CCOCC2)c([N+](=O)[O-])c1)c1nc2ccccc2s1`, the GTP binding signal, raw median fluorescence (lower = inhibition) (MCF (arbitrary fluorescence units)) was determined as 212.
In turn, `O=C(COc1ncnc2cc([N+](=O)[O-])ccc12)NC(=O)NC1CCCCC1` registered a GTP binding signal, raw median fluorescence (lower = inhibition) (MCF (arbitrary fluorescence units)) of 153.
In turn, `COc1ccccc1OCc1cccc(C(=O)O)c1` yielded a GTP binding signal, raw median fluorescence (lower = inhibition) (MCF (arbitrary fluorescence units)) of 42.
In the case of `COc1ccc(C(=O)O)c(OCc2c(C)cccc2C)c1`, the GTP binding signal, raw median fluorescence (lower = inhibition) (MCF (arbitrary fluorescence units)) came out at 55.5.
In turn, `O=C(NCc1cccs1)c1cccn2c(=O)c3sccc3nc12` returned a GTP binding signal, raw median fluorescence (lower = inhibition) (MCF (arbitrary fluorescence units)) of 138.
In the case of `Cc1cc(NC(=O)/C(C#N)=C/c2ccc(-c3ccc(SC(F)F)cc3)o2)n(-c2ccccc2)n1`, the GTP binding signal, raw median fluorescence (lower = inhibition) (MCF (arbitrary fluorescence units)) was 211.
The molecule `CCCOC(=O)NC1CCS(=O)(=O)C1` (stereo not drawn) came in with a GTP binding signal, raw median fluorescence (lower = inhibition) (MCF (arbitrary fluorescence units)) of 198.
`Cc1nc(N/N=C/c2ccc(O)cc2)c2cnn(-c3ccccc3)c2n1` came in with a GTP binding signal, raw median fluorescence (lower = inhibition) (MCF (arbitrary fluorescence units)) of 191.
For the molecule `O=C(Nc1ccc(S(=O)(=O)N2CCCc3ccccc32)cc1)C1CCCO1` (stereo not drawn), the GTP binding signal, raw median fluorescence (lower = inhibition) (MCF (arbitrary fluorescence units)) was 286.

The target of another test is GTPase HRas (Homo sapiens) (UniProt P01112). Nature of the test: blockade of GTP loading onto mutant Ras – biochemical, activated mutant, multiplex bead flow cytometry, dose response (AID 1341).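 Also: GST-tagged constitutively activated Ras mutant immobilized on beads and multiplexed with other GTPases.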 Particulars: bead-based flow cytometry, Bodipy-FL-GTP binding; series mostly up to 100 µM.
`COc1ccc(-c2c3c(nc4sc5c(=O)[nH]c(C)nc5c24)CCC3)cc1`: the call was inactive.
Regarding `COc1cc(C)c2c(c1C=O)Oc1c(c(C)c(O)c3c1C(O)OC3=O)OC2=O` (stereo not drawn), the call was inactive.
Turning to `COc1ccc(/C=N/NC(=S)Nc2cc(S(=O)(=O)N3CCOCC3)ccc2N2CCOCC2)cc1O`, the call was inactive.
As to `O=C(O)CCCCCNS(=O)(=O)c1cccc2c1C(=O)c1ccccc1C2=O`, the outcome was inactive.
As for `O=C(Nc1cnn(C23CC4CC(CC(C4)C2)C3)c1)c1cnn2cccnc12`, the molecule was classed as inactive.
In the case of `CCOc1ccc(NC(=S)N=Nc2c(O)[nH]c3ccccc23)cc1`, the molecule was classed as inactive.
Take `O=C(O)Cn1c(SCCOc2ccccc2Cl)nc2ccccc21`: the outcome was inactive.
Regarding `COc1ccc(S(=O)(=O)N2CCOCC2)cc1C(=O)Nc1nc2ccccc2s1`, the molecule was called inactive.
Same read-out and setting: under `COC(=O)c1ccc(/C=N/Nc2nc(-c3ccc(Cl)cc3Cl)cs2)cc1` stands “inactive”.
`CN1/C(=C\C=C(/C#N)C(=O)Nc2ccc(Cl)cc2)C(C)(C)c2ccccc21`: the molecule was classed as inactive.
Still for that read-out and setting: under `COc1cccc(C2CC(c3ccccc3)=NN2S(=O)(=O)c2ccc(C)cc2)c1OC` (stereo not drawn) stands “inactive”; under `Cc1cc(C)n2nc(SCCOc3ccccc3)nc2n1`, “inactive”; under `Cc1nc(NC(=O)/C=C/c2ccc(Cl)cc2Cl)sc1C(=O)N(C)C`, “inactive”.
As to `O=C1OC(c2ccc(F)cc2)=C/C1=C\c1ccc([N+](=O)[O-])o1`, the outcome was inactive.
Same read-out and setting: under `CC(=O)N1C(=O)/C(=C2\SC(=S)N(NC(=O)c3ccc(O)cc3)C2=O)c2ccccc21` stands “inactive”; under `O=C(Cn1c(-c2cscn2)nc2ccccc21)Nc1cc(F)ccc1F`, “inactive”; under `COc1ccc(OC)c(C(C(=O)NCc2ccco2)N(C(=O)Cn2nnc3ccccc32)C2CC2)c1` (stereo not drawn), “inactive”.
Take `Cc1ccc(-n2nc3c(SCCN4CCOCC4)nnc(C)c3c2C)cc1`: the molecule was called inactive.
In the case of `Cc1cc2nc3c(=O)n(C4CCCCC4)c(=O)[nH]c3nc2cc1N`, the molecule was classed as inactive.
As for `COc1ccccc1OCCn1cc(C(=O)O)c2ccc(C)cc21`, the molecule was classed as inactive.
As for `Cc1cccc(C)c1CCNc1ncccc1C(=O)O`, the molecule was classed as inactive.
In the case of `COc1cc(-c2cc(-c3ccc(O)cc3)nc(N)c2C#N)ccc1O`, the call was inactive.
In the case of `COc1ccc(-c2cc(C(F)(F)F)n3nc(C(=O)O)cc3n2)cc1OC`, the molecule was called inactive.
With `Cc1ccc(/C=C2\SC(=S)N(C(Cc3ccccc3)C(=O)O)C2=O)cc1` (stereo not drawn), the molecule was called inactive.
Turning to `COc1ccc(S(=O)(=O)Cc2ccc(C(=O)N3CCN(c4cccc(C)c4C)CC3)o2)cc1`, the call was inactive.
Take `Cc1ccc(C2=NN(CCC(=O)NCc3ccc4c(c3)OCO4)C(=O)CC2)cc1`: the call was inactive.
`Cc1ccc(CSc2ncccc2C(=O)O)cc1`: the outcome was inactive.
In the case of `O=C(O)c1cccc(-n2cccc2/C=C2/NC(=O)N(c3ccc(Cl)cc3)C2=O)c1`, the molecule was classed as inactive.
Regarding `CCN1C(=O)C(CC(=O)Nc2ccc(F)cc2)N(CCc2ccc(OC)cc2)C1=S` (stereo not drawn), the molecule was called inactive.
With `CCn1cc(C(=O)O)c(=O)c2cc(F)c(N/N=C/c3ccccc3)cc21`, the molecule was classed as inactive.
As for `O=C(O)CC/C(=C\c1ccc(N2CCOCC2)c([N+](=O)[O-])c1)c1nc2ccccc2s1`, the molecule was called inactive.
Consider `O=C(COc1ncnc2cc([N+](=O)[O-])ccc12)NC(=O)NC1CCCCC1`, for which the molecule was classed as inactive.
As for `COc1ccccc1OCc1cccc(C(=O)O)c1`, the molecule was called inactive.
On the same count and under the same terms, under `COc1ccc(C(=O)O)c(OCc2c(C)cccc2C)c1` stands “inactive”; under `O=C(NCc1cccs1)c1cccn2c(=O)c3sccc3nc12`, “inactive”.
Still for that read-out and setting: under `Cc1cc(NC(=O)/C(C#N)=C/c2ccc(-c3ccc(SC(F)F)cc3)o2)n(-c2ccccc2)n1` stands “inactive”; under `CCCOC(=O)NC1CCS(=O)(=O)C1` (stereo not drawn), “inactive”; under `Cc1nc(N/N=C/c2ccc(O)cc2)c2cnn(-c3ccccc3)c2n1`, “inactive”.
Turning to `O=C(Nc1ccc(S(=O)(=O)N2CCCc3ccccc32)cc1)C1CCCO1` (stereo not drawn), the outcome was inactive.
